According to the supplement of paper PMC4206467:

These molecules were tested on Perkinsus marinus PRA240 (assay: ATP content (proliferation) relative to DMSO control; higher = more parasite growth (less inhibition)). Details: 20 µM; 4 days.
Protocol: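 Perkinsus marinus PRA240 trophozoites (2-5x10^6 cells/ml, 100 µl, 96-well) were exposed once to MMV Malaria Box compounds at 20 µM (0.1% DMSO) in triplicate. ATP content (ATPlite bioluminescence) was read at day 4 post-exposure and normalised to DMSO + cells control wells (100% activity). Compounds were identified by joining plate and well to the Malaria Box list.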

SMILES	ATP content
COc1cc(-c2nc(-c3ccc(Sc4ccccc4)cc3)c(-c3ccccc3)[nH]2)cc(OC)c1O	78.3%
Cc1ccc(CN2CCC(C(=O)Nc3ccc(-c4cc5ccccc5[nH]4)cc3)CC2)o1	83.4%
CCOc1ccc(Nc2ccnc3cc(Cl)ccc23)cc1	55.2%
COc1ccc(C=C2SC(Nc3ccccc3)=NC2=O)cc1	61.4%
CN1c2ccccc2N(C)C1c1ccc2c(c1)OCO2	87.3%
CC(NCc1ccccc1)c1cc(Cl)ccc1O (stereo not given)	85.9%
CCCCCn1c(=N)n(CC(O)COc2cccc(C)c2)c2ccccc21 (stereo not given)	127%
CCN(CC)CCCNc1ccnc2cc3ccccc3cc12	139%
CN1CCN(c2ncnc3c2[nH]c2ccc(Cl)cc23)CC1	111%
Cc1cc(N(C)C)nc(Nc2ccc(NC(=O)Nc3ccccc3)cc2)n1	85.9%
CCCCOc1ccc(C(=O)Nc2cc(C)on2)cc1	61.2%
CCC(=O)Nc1nnc(Cc2ccc(OC)c(OC)c2)s1	103%
CCOC(=O)C1=C(C)N=c2sc(=Cc3cc(Cl)ccc3O)c(=O)n2C1c1ccc(OC)cc1 (stereo not given)	61.6%
CCOC(=O)c1cnc2ccc(Cl)cc2c1NCCCN(C)C	147%
O=C(NNc1cc(N2CCCC2)nc(N2CCCC2)n1)c1ccccc1	101%
COc1cc2cc(C(=O)Nc3ccccc3)c(N)nc2cc1OC	44.3%
OC(CNC1CCCC1)Cn1c2ccccc2c2ccccc21 (stereo not given)	148%
O=C(Nc1ccc(C23CC4CC(CC(c5ccccc5)(C4)C2)C3)cc1)c1cccs1	68.7%
COc1ccc(C(=O)Nc2ccc3nc(N4CCCCC4)cc(C)c3c2)cc1OC	101%
COc1cccc(NC(=O)Cn2c(C)c(C#N)c3ccccc32)c1	110%

SMILES	ATP content
CC1(c2ccccc2)Nc2ccccc2-c2nc3ccccc3n21 (stereo not given)	109%
Cn1c(C(=O)c2cccc3ccccc23)nc2ccccc21	55.5%
O=C(Nc1ccc(-c2nc3ccccc3[nH]2)cc1)c1ccc(Cl)c(Cl)c1	97.8%
c1ccc(C2=Nc3ccccc3N=C(c3ccccc3)c3ccccc32)cc1	117%
CC1CC2=C(CC1CNCCCN(C)C)C(C)(C)CCC2 (stereo not given)	119%
O=C(Nc1ccccc1O)c1ccc(-c2ccc(Cl)cc2Cl)o1	82.5%
O=C(Nc1ccc(CN2CCOCC2)cc1)c1ccc(-c2cc(Cl)ccc2Cl)o1	122%
CCCOCc1cc(CN2CCN(c3cccc(Cl)c3)CC2)c(O)c2ncccc12	22.8%
CCOc1ccc2c(c1)CN(Cc1ccc(Cl)cc1)CO2	155%
CCCC(c1nnnn1C1CCCCC1)N1CCN(C(=O)c2ccco2)CC1 (stereo not given)	115%
CCCCCCc1cc2cc(-c3nc4ccccc4[nH]3)c(=Nc3ccccc3C)oc2cc1O	121%
Nc1nc(Nc2cccc(F)c2)nc2ccccc12	26%
Cc1sc(NC(=O)c2ccco2)c(C(c2cccnc2)N2CCC(Cc3ccccc3)CC2)c1C (stereo not given)	48.5%
COC(=O)c1ccc(C2C3=C(O)CC(c4ccc(F)cc4)CC3=Nc3ccccc3N2C(=O)c2ccccc2)cc1 (stereo not given)	105%
CCOc1cccc(C(=O)Nc2ccc(-c3nc4ccccc4[nH]3)cc2)c1	143%
CCOC(=O)C1=C(C)N=c2sc(=Cc3ccccc3O)c(=O)n2C1c1ccc(OC)c2ccccc12 (stereo not given)	196%
CCCCCCc1cc2cc(-c3csc(C=Cc4ccccc4)n3)c(=O)oc2cc1O	137%
COc1cc(C(=O)ON=C(N)Cc2cccc3ccccc23)cc(OC)c1OC	87.4%
OC(CNCc1ccccc1)Cn1c2ccccc2c2ccccc21 (stereo not given)	105%
Cc1cc(Nc2cccc(F)c2)nc(NCc2ccccc2)n1	94.7%
